# Measurements taken from PubChem BioAssay (NCATS).
# Inconclusive results are not listed. Entries that show only a call come without a potency. The source made the active and inactive calls. Calls come from the whole dose curve; as a rule, active = well fitted curve in the direction sought with a large enough effect; inconclusive = small, poorly fitted or top-dose-only effect, or another doubt; inactive = no such curve, though single readings can be large; an effect the other way counts as inactive or inconclusive.
# Tests used:
# [1] = target: Nicotinamide N-methyltransferase (Homo sapiens) (UniProt P40261); test: Confirmatory Screen for Target Class Profiling of Small Molecule Inhibitors of Methyltransferases (AID 1745852); details: MTase-Glo luminescence, SAH detection, recombinant enzyme; measured here: NNMT max response; stronger effect = lower value
# Sequence of Nicotinamide N-methyltransferase (Homo sapiens) (P40261 whole entry, looked up): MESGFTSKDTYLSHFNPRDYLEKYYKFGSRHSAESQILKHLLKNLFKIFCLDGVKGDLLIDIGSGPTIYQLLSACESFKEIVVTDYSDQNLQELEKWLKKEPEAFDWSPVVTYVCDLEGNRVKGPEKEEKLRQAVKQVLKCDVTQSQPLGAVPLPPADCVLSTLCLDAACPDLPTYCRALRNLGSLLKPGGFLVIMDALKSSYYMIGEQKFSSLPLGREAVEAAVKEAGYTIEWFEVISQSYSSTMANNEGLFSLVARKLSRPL
# [2] = target: Phenylethanolamine N-methyltransferase (Homo sapiens) (UniProt P11086); test: as above; details: MTase-Glo luminescence, SAH detection, recombinant enzyme; measured here: PNMT max response; stronger effect = lower value
# Sequence of Phenylethanolamine N-methyltransferase (Homo sapiens) (P11086 whole entry, looked up): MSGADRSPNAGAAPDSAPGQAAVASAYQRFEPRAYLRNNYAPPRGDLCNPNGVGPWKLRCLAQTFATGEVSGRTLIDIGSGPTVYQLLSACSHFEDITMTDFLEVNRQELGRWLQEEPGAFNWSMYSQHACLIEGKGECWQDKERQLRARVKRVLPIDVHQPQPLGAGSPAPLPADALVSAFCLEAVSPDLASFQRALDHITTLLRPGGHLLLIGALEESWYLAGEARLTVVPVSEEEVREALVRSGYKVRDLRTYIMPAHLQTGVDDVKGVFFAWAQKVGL
# [3] = target: Metallo-beta-lactamase type 2 (Klebsiella pneumoniae) (UniProt C7C422); test: qHTS to identify inhibitors of the New Delhi Metallo-beta-lactamase (NDM): assay validation screen against the NCATS LOPAC Collection (AID 1794843);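 note: nitrocefin turnover by NDM-1 measured as 485 nm absorbance at plateau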
# Sequence of Metallo-beta-lactamase type 2 (Klebsiella pneumoniae) (C7C422 whole entry, looked up): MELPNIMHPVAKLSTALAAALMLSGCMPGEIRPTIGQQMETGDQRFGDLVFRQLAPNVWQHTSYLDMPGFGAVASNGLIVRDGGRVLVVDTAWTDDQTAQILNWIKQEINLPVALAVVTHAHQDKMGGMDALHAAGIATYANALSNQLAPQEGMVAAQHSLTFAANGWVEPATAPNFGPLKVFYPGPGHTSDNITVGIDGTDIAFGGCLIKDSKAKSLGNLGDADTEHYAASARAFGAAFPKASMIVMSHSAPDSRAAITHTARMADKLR
# Procedure, shortened: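 Nitrocefin hydrolysis (50 uM substrate stock) by NDM-1, 2 nM final, was followed by 485 nm absorbance after compound preincubation; buffer was 50 mM HEPES pH 7.0, 1 uM ZnSO4, 0.01% Tween20.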
# [4] = target: Glutathione peroxidase 1 (Homo sapiens) (UniProt P07203); test: Primary qHTS Assay for Inhibitors of Recombinant Selenoprotein Glutathione Peroxidase 1 (GPX1) (AID 1845191); note: nearly all actives have a fitted effect of over 65% in size
# Sequence of Glutathione peroxidase 1 (Homo sapiens) (P07203 whole entry, looked up): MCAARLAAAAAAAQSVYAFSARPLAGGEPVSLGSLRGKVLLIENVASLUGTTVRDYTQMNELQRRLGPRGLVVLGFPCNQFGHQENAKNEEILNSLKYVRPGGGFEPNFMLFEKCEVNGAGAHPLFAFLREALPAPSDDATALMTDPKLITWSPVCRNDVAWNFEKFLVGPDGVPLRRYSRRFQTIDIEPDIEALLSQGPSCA
# Procedure, shortened: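 10 nM GPX1 + cpd, 30 min RT; start w/ 1 mM GSH, 0.5 mM cumene hydroperoxide, 0.5 mM NADPH, 100 nM GR, 0.01% BSA; buffer 50 mM Tris-HCl pH 7.5, 2 mM EDTA, 150 mM NaCl; Fl 340/450, 0 & 15 min.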
# [5] = qHTS profiling for inhibitors of Plasmodium falciparum proliferation (AID 504749); note: potency is the fitted concentration of half-maximal effect; for all read-outs here: nearly all actives have a fitted effect of over 60% in size; details: P. falciparum in erythrocytes, SYBR Green DNA, 72 h; for activity, negative = inhibition: at 28.7 µM (top of the series)
# Procedure, shortened: (§1)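 Three-day growth assay of blood-stage parasites in erythrocytes (0.3% parasitemia, 2.5% hematocrit) at 37 C, 5% CO2, quantified by SYBR Green DNA staining after overnight detergent lysis.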
# AA1029 = test: as above; details: P. falciparum in erythrocytes, SYBR Green DNA, 72 h; series mostly up to 28.7 µM
# Procedure, shortened: as §1
# AS120 = test: as above; details: P. falciparum in erythrocytes, SYBR Green DNA, 72 h; series mostly up to 28.7 µM
# Procedure, shortened: as §1
# ATS189 = test: as above; details: P. falciparum in erythrocytes, SYBR Green DNA, 72 h; series mostly up to 28.7 µM
# Procedure, shortened: as §1
# ATS95 = test: as above; details: P. falciparum in erythrocytes, SYBR Green DNA, 72 h; series mostly up to 28.7 µM
# Procedure, shortened: as §1
# CP185 = test: as above; details: P. falciparum in erythrocytes, SYBR Green DNA, 72 h; series mostly up to 28.7 µM
# Procedure, shortened: as §1
# CP191 = test: as above; details: P. falciparum in erythrocytes, SYBR Green DNA, 72 h; series mostly up to 28.7 µM
# Procedure, shortened: as §1
# [6] = target: Phospholipid hydroperoxide glutathione peroxidase GPX4 (Homo sapiens) (UniProt P36969); test: Primary qHTS Assay for Inhibitors of Recombinant Selenoprotein Glutathione Peroxidase 4 (GPX4) (AID 1845192); details: outcome: dose series up to 50 µM unless noted; note: nearly all actives have a fitted effect of over 65% in size
# Sequence of Phospholipid hydroperoxide glutathione peroxidase GPX4 (Homo sapiens) (P36969 whole entry, looked up): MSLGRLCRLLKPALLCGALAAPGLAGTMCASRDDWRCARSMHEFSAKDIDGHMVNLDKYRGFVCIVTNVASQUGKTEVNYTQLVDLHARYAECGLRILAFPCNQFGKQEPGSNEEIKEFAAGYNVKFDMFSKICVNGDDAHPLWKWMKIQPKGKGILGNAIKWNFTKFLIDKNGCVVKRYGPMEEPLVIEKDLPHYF
# Procedure, shortened: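 NADPH consumption, followed by fluorescence at 340/450 nm between 0 and 15 min, reports GPX4 activity via coupled glutathione reductase (100 nM). Enzyme 200 nM was pre-exposed to compound 30 min; 0.5 mM cumene hydroperoxide and 1 mM GSH served as substrates.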
# 3D7 = test: qHTS profiling for inhibitors of Plasmodium falciparum proliferation (AID 504749); note: nearly all actives have a fitted effect of over 60% in size; note: potency is the fitted concentration of half-maximal effect; details: P. falciparum in erythrocytes, SYBR Green DNA, 72 h; series mostly up to 28.7 µM
# Procedure, shortened: as §1
# 7G8 = test: as above; details: P. falciparum in erythrocytes, SYBR Green DNA, 72 h; series mostly up to 28.7 µM
# Procedure, shortened: as §1
# [7] = NCATS anti-infectives library activity on HEK293 viability as a counter-qHTS vs the C. elegans viability qHTS (AID 1745854);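 note: HEK293 cells exposed to compounds for 24 hr before the viability read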
# Procedure, shortened: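 Cytotoxicity in human HEK293 cells is measured by ATP-dependent CellTiter-Glo luminescence following a 24 hr incubation with titrated library compounds at 37C. Top final concentration is 41.7 uM.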
# C2A = test: qHTS profiling for inhibitors of Plasmodium falciparum proliferation (AID 504749); note: nearly all actives have a fitted effect of over 60% in size; note: potency is the fitted concentration of half-maximal effect; details: P. falciparum in erythrocytes, SYBR Green DNA, 72 h; series mostly up to 28.7 µM
# Procedure, shortened: as §1
compound,measurement,setting,value
COC(=O)[C@@H](N)Cc1ccc(O)c(O)c1,activity,[1],4.06%
same,activity,[2],5.34%
same,Potency,[3],inactive
same,Potency,[4],inactive
same,"activity, negative = inhibition",[5]; parasite line B,-10.7% (inactive)
same,Potency,AA1029,inactive
same,Potency,AS120,inactive
same,Potency,ATS189,inactive
same,Potency,ATS95,inactive
same,Potency,CP185,inactive
same,Potency,CP191,inactive
NC(N)=N/N=C/c1c(Cl)cccc1Cl,activity,[1],-52.2%
same,activity,[2],-1.71%
same,Potency,[3],inactive
same,Potency,[4],inactive
same,outcome,[6],inactive
same,Potency,3D7,inactive
same,Potency,7G8,11.2 µM (active)
same,Potency,AS120,inactive
C=CCc1ccccc1OCC(O)CNC(C)C (centres undefined),outcome,[7],inactive
same,Potency,[3],inactive
same,Potency,[4],inactive
same,outcome,[6],inactive
same,"activity, negative = inhibition",[5]; parasite line A,-5.93% (inactive)
same,Potency,3D7,inactive
same,Potency,7G8,8.91 µM (active)
same,Potency,AA1029,10 µM (active)
same,Potency,AS120,4.47 µM (active)
same,Potency,C2A,inactive
C[C@@H](O)[C@H]1C(=O)N2C(C(=O)O)=C(SCCN=CN)C[C@H]12,Potency,[3],inactive
same,Potency,[4],inactive
CCn1nc(C(=O)O)c(=O)c2cc3c(cc21)OCO3,Potency,[3],inactive
CCc1c(C)[nH]c2c1C(=O)C(CN1CCOCC1)CC2 (centres undefined),activity,[1],-7.58%
same,activity,[2],4.21%
same,Potency,[3],inactive
NC1=NCC2c3ccccc3Cc3ccccc3N12 (centres undefined),activity,[1],-14.5%
same,activity,[2],-3.06%
same,Potency,[3],inactive
same,Potency,[4],inactive
same,outcome,[6],inactive
same,"activity, negative = inhibition",[5]; parasite line A,-23% (inactive)
same,Potency,3D7,inactive
same,Potency,AA1029,inactive
same,Potency,AS120,inactive
same,Potency,ATS189,inactive
same,Potency,ATS95,inactive
same,Potency,C2A,inactive
same,Potency,CP185,inactive
CN(C)CC[C@@H](c1ccc(Br)cc1)c1ccccn1,activity,[1],-23.7%
same,activity,[2],0.473%
same,Potency,[4],inactive
same,outcome,[6],inactive
same,"activity, negative = inhibition",[5]; parasite line A,-5.21% (inactive)
same,"activity, negative = inhibition",[5]; parasite line B,2.6% (inactive)
same,Potency,3D7,inactive
same,Potency,7G8,8.91 µM (active)
same,Potency,ATS189,inactive
same,Potency,C2A,inactive
CCCN(CCC)C(=O)C(CCC(=O)O)NC(=O)c1ccccc1 (centres undefined),Potency,[3],inactive
same,Potency,[4],inactive
C(=C\c1ccccc1)/CN1CCN(C(c2ccccc2)c2ccccc2)CC1,Potency,[3],inactive
same,Potency,[4],inactive
CC1=C(C)C(=O)C(CCCCC#CCCCC#CCO)=C(C)C1=O,activity,[1],-9.42%
same,activity,[2],5.31%
same,Potency,[3],inactive
same,Potency,[4],inactive
same,outcome,[6],inactive
same,Potency,[5]; parasite line A,11.2 µM (active)
same,Potency,3D7,12.6 µM (active)
same,Potency,7G8,2.51 µM (active)
same,Potency,AS120,6.31 µM (active)
same,Potency,C2A,10 µM (active)
CNCCCN1c2ccccc2CCc2ccccc21,outcome,[7],inactive
same,Potency,[3],inactive
same,Potency,[4],inactive
same,outcome,[6],inactive
N[C@@H](COP(=O)(O)O)C(=O)O,Potency,[3],inactive
same,Potency,[4],inactive
CC(=O)OC(C)C[N+](C)(C)C (centres undefined),Potency,[3],inactive
same,Potency,[4],inactive
same,outcome,[6],inactive
CN1C[C@H](C(=O)N[C@]2(C)O[C@@]3(O)[C@@H]4CCCN4C(=O)[C@H](Cc4ccccc4)N3C2=O)C[C@@H]2c3cccc4[nH]cc(c34)C[C@H]21,Potency,[3],inactive
same,Potency,[4],inactive
CCc1cccc(N(C)C(N)=Nc2cccc3ccccc23)c1,activity,[1],-4.43%
same,activity,[2],1.17%
same,Potency,[3],inactive
same,Potency,[4],inactive
same,outcome,[6],inactive
same,"activity, negative = inhibition",[5]; parasite line A,-26.1% (inactive)
same,"activity, negative = inhibition",[5]; parasite line B,-10.7% (inactive)
same,Potency,3D7,inactive
same,Potency,7G8,3.98 µM (active)
same,Potency,AA1029,3.55 µM (active)
same,Potency,C2A,inactive
